High-throughput results deposited in PubChem by several laboratories.
Beta cell apopt = inhibitors of cytokine-induced beta cell apoptosis, primary screen, luminescence; INS-1E cytokine-induced death, ATP luminescence, 48 h; percent of positive-control rescue, neutral wells zero; protection from apoptosis, % (no concentration beside the values); actives 0.8% (n = 300,000); AID 435005, 2010;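 active = Every replicate reaches about 75%, or at least half do and their mean reaches it too, limit read from the data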;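 note: 0% = cytokine-treated negative control wells and 100% = positive control rescue; higher means more ATP so stronger rescue from cytokine killing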
697 NFkB inh = inhibitors of PMA/ionomycin-induced NF-kB reporter, 697 cells, primary screen, B-cell NF-kB inhibitor project, cell-based, luminescence, uHTS | 697 B-cell NF-kB luciferase reporter, 16 h | inhibition, % at 4 µM | actives 0.33% (n = 330,000) | AID 435022, 2010; in the data active = inhibition above about 35%
Jurkat NFkB inh = inhibitors of induced NF-kB luciferase reporter, primary screen, TCR NF-kB activation inhibitor project, cell-based, luminescence, uHTS | AID 435003, 2010 | Jurkat, PMA/ionomycin-induced NF-kB luciferase reporter | actives 0.53% (n = 330,000) | inhibition, % at 4 µM; in the data active = inhibition above about 50%
Gli-Sufu antag = Gli-Sufu pathway antagonists, primary screen, luciferase luminescence, Sufu-KO-LIGHT cells, uHTS | Sufu-KO-LIGHT fibroblasts, Gli luciferase reporter luminescence | inhibition, % at 5 µM | actives 0.74% (n = 340,000) | AID 588413, 2011;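 active = inhibition above about 55%, limit read from the data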;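 note: 0% = DMSO-treated cells and 100% = wells with medium but no cells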
Jurkat NFkB conf = PMA/ionomycin-induced NF-kB reporter inhibitors, Jurkat retest, confirmation, T-cell NF-kB inhibitor project, cell-based, luminescence, single concentration | actives 27% (n = 2,700) | Jurkat NF-kB luciferase, 16 h | AID 435020, 2010 | shares compounds with Jurkat NFkB inh | inhibition, % at 4 µM;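 active = inhibition reaching about 45% at 4 µM in either replicate, limit read from the data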;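 note: plate controls were PMA/ionomycin stimulated DMSO wells for no effect and unstimulated DMSO wells for full effect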
The depositor's hits bear a star; · = no result given. A selection: hits, their analogues and other compounds. The true share with any hit is near 1.8%.

SMILES	Beta cell apopt	697 NFkB inh	Jurkat NFkB inh	Gli-Sufu antag	Jurkat NFkB conf
CSc1nc(N(C)NC(=O)c2ccc(F)cc2)c2ccccc2n1	15	-1	51*	-1	33
Clc1ccc(-c2c[n+](Cc3ccc(Br)cc3)c3n2CCCCC3)cc1	48	-1	0	50	·
Cc1cc(C)c2cccc(N)c2n1	17	-44	3	-2	·
O=C(Nc1ccc2c(c1)OCO2)C1CC(c2ccc(F)cc2)=NO1 (configuration not stated)	-5	-19	0	6	·
CC(C)(C)c1ccc(/C=C/C(=O)Nc2nncs2)cc1	-1	-11	-171	-56	-113
O=C(Cc1nc2ccccc2[nH]1)c1cccc([N+](=O)[O-])c1	59	-17	2	1	·
O=c1cc(-c2ccccc2)[nH]c2cc(Cl)ccc12	12	-39	65*	14	61*
O=c1oc2ccccc2c2c1ncn2C1CCCCC1	2	-3	-1	1	·
CC1=Nc2ccccc2/C1=C\c1sc(Nc2ccc(C)cc2)nc1O	42	-22	53*	35	61*
NC(=O)COc1ccc(/C=N\NC(=O)c2ccc(-c3ccccc3)cc2)cc1	-2	4	-5	-11	·
COc1ccc(C)cc1N(CC(=O)N/N=C/c1ccccc1C(=O)O)S(=O)(=O)c1ccccc1	-3	0	-17	-13	·
CCOC(=O)c1sc(=NC(=O)c2ccc(F)cc2)n(C)c1C	·	-198	-154	-99	-121
C/C(=N\NC(=O)COc1ccccc1-c1ccccc1)c1ccccn1	81*	-13	38	37	·
Cc1ccc(CNC(=O)Cc2ccc(-n3cccc3)cc2)cc1	-3	-42	53*	8	4
COc1ccc(NC(=S)NN(C)C(=S)Nc2ccc(OC)cc2)cc1	2	-49	65*	-4	-2
O=C(Nc1nc2ccccc2s1)NC1CCCCC1	-3	-133	-179	-124	-112
CCc1ccc(NC(=O)NCC2CCN(Cc3cccc(Cl)c3)CC2)cc1	-2	0	2	-2	·
COc1ccccc1Oc1ccc(-c2cnc3ccccc3n2)cc1[N+](=O)[O-]	7	-70	59*	-12	-3
CC1CN(c2nc3ccccn3c(=O)c2/C=C(\C#N)C(N)=O)CC(C)O1 (configuration not stated)	-2	-14	-28	-1	·
C[C@H](NC(=O)[C@@H]1Cc2ccccc2CN1)C(=O)NC1CCCCC1	1	2	3	-15	·
NC(=O)c1ccc(NC(=O)CCN2C(=O)c3ccccc3C2=O)cc1	-2	-18	-25	-2	·
COc1ccccc1NC(=O)c1nc[nH]c1C(=O)Nc1ccccc1OC	3	-13	51*	8	10
C#Cc1ccc([C@@H]2C=C(C(=O)N3CCN(Cc4ccccc4)CC3)O[C@H](OCCCCO)C2)cc1	124*	-18	80*	·	43
Nc1nc(SCC(=O)N2CCCCC2)[nH]c(=O)c1NC(=O)c1cccs1	-3	9	5	1	·
CCCCCn1c2c(c(=N)c3ccccc31)CCC2	23	35	74*	84*	47*
SMILES	Beta cell apopt	697 NFkB inh	Jurkat NFkB inh	Gli-Sufu antag	Jurkat NFkB conf
COc1ccc(C(C)(C)C)cc1NC(=O)COC(=O)c1cnc(C)cn1	5	-18	-5	0	·
Cc1ccccc1/C=C/c1cc[n+](C)cc1	1	1	3	6	·
CCOc1ccc2nc3cc(NCc4ccc(OC)cc4)ccc3c(N)c2c1	28	-29	100*	64*	15
COC(=O)c1cnc(Oc2ccc(NC(=O)NC(=O)c3c(F)cccc3Cl)cc2)cc1C(F)(F)F	12	-23	50*	-1	46
CN(Cc1ccc(F)cc1)C(=O)COc1ccccc1-c1ccccc1	-9	-5	2	-2	·
COc1ccc(/C=C2\CCCC3C2=NN(C(=O)CSc2ncn[nH]2)C3c2ccc(OC)cc2)cc1 (configuration not stated)	-17	6	61*	0	-27
C=C(C)COc1ccc(-c2[nH]ncc2-c2ccc(Br)cc2)c(O)c1	7	-22	59*	-4	8
CN(C)CCN1C(=O)c2oc3ccccc3c(=O)c2C1c1ccc(F)cc1 (configuration not stated)	-1	8	4	1	·
O=C1CN(C(=O)COC(=O)c2ccc(C(F)(F)F)cc2)c2ccccc2N1	0	-10	-22	1	·
Cc1ccc(N(C(=O)CNC(=O)c2ccco2)C(C(=O)NC2CCCCC2)c2cccnc2)cc1C (configuration not stated)	-3	20	-2	13	·
CCN(CC)CCN1C(=O)c2ccccc2NC1c1ccc(C)cc1 (configuration not stated)	-2	-3	-2	-2	·
O=C(Nc1ccc2ccccc2n1)Nc1ccccc1F	-1	-21	-57	-43	·
O=C(Nc1ccc(Oc2ccccc2)nc1)C1CCCCN1Cc1ccco1 (configuration not stated)	8	-65	53*	42	5
CN(C)CCCNc1nc(-c2ccccc2)nc2ccccc12	1	-10	-15	3	·
COc1cc(-c2nc3ccc4ccccc4c3c3c2CCC3)ccc1O	2	-11	-21	-15	·
O=C(Sc1cccc2cccnc12)c1ccc(F)cc1	·	-151	101*	·	60*
CCc1cc2c(=O)n(Cc3ccco3)c(SCc3c(C)noc3C)nc2s1	5	2	55*	16	28
Cc1ccccc1-n1c(=O)[nH]c(=O)c2c(N)c(C(=O)c3ccc(Cl)cc3)sc21	6	-9	10	6	·
N#CC1(c2ccccc2)CCC(NCCc2ccccc2)CC1 (configuration not stated)	-7	-11	2	14	·
Cc1cccc(N2CCN(Cc3cn(C)nc3-c3ccccc3F)CC2)n1	26	-30	54*	16	28
COc1nc(-c2ccccc2)cc(-c2ccc3c(c2)OCO3)c1C#N	9	-29	57*	43	11
CCN(CC)C(=O)C1CCCN(C(=O)Nc2ccc(NC(=O)N3CCCC(C(=O)N(CC)CC)C3)cc2)C1 (configuration not stated)	-10	4	-14	23	·
CCc1ccc(C2CC(c3cccc(Cl)c3)n3nc(N)nc3N2)cc1 (configuration not stated)	105*	15	16	-12	·
Cc1csc(NC(=O)CSc2ccc(-c3ccccn3)nn2)n1	-4	11	12	1	·
Cc1csc(NC(=O)CSC2=NS(=O)(=O)c3ccccc3N2)n1	-9	-4	9	-7	·
CCN(CC)c1ccc(/C=N/NC(=O)Cc2cccs2)c(O)c1	92*	·	·	10	·
Cc1ccc(-n2nc3c(=O)n(CC(=O)NC(C)CCc4ccccc4)nc(C)c3c2C)cc1 (configuration not stated)	9	16	53*	14	63*
